Source: the supplement of paper PMC12669032

Key:
Assay in all cases: growth AUC relative to DMSO control (median of replicates) (fraction); higher = more growth (less inhibition), active = hit call of the paper
Conditions in all cases: 20 µM; 24 h;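 active = AUC reduced over 20% with Padj below 0.05 in at least 2 of 3 replicates; inactive = otherwise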
Akkermansia muciniphila = system: Akkermansia muciniphila
Procedure, shortened: (§1)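 Gut bacterial monocultures were grown anaerobically at 37 °C in mGAM, starting at OD600 0.05, with 20 µM compound (1% DMSO) in round-bottom 96-well plates under pierced gas-permeable seals. OD600 was read hourly for 24 h. Area under the growth curve (minimum OD set to 0) was normalised to the plate median of DMSO controls, or to row and column medians on the industrial chemical plate. The value is the median of three biological replicates grown on separate days.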

Bacteroides caccae = system: Bacteroides caccae
Procedure, shortened: as §1

Bacteroides clarus = system: Bacteroides clarus
Procedure, shortened: as §1

Bacteroides dorei = system: Bacteroides dorei
Procedure, shortened: as §1

Bacteroides stercoris = system: Bacteroides stercoris
Procedure, shortened: as §1

[1] = system: Bacteroides thetaiotaomicron
Procedure, shortened: as §1

Bacteroides uniformis = system: Bacteroides uniformis
Procedure, shortened: as §1

[2] = system: Bifidobacterium longum subsp. longum
Procedure, shortened: as §1

Clostridium difficile = system: Clostridium difficile
Procedure, shortened: as §1

Collinsella aerofaciens = system: Collinsella aerofaciens
Procedure, shortened: as §1

Measured: growth AUC

Nc1ccc(O)cc1
inactive: Akkermansia muciniphila 0.951 | Bacteroides caccae 1 | Bacteroides clarus 1.01 | Bacteroides dorei 0.998 | Bacteroides stercoris 1.11 | [1] 1.01 | Bacteroides uniformis 1.03 | [2] 0.921 | Clostridium difficile 1.01 | Collinsella aerofaciens 1.01

COC1CCC2(CC1)NC(=O)C(c1cc(C)ccc1C)=C2O (stereo not given)
inactive: Akkermansia muciniphila 0.863 | Bacteroides caccae 0.974 | Bacteroides clarus 1.05 | Bacteroides dorei 1.02 | Bacteroides stercoris 1.12 | [1] 1.01 | Bacteroides uniformis 1.01 | [2] 1.09 | Clostridium difficile 1.02 | Collinsella aerofaciens 1.05

O=C(O)Cc1c(Cl)ccc(Cl)c1Cl
inactive: Akkermansia muciniphila 0.95 | Bacteroides caccae 1 | Bacteroides clarus 0.99 | Bacteroides dorei 1.02 | Bacteroides stercoris 0.951 | [1] 1 | Bacteroides uniformis 0.993 | [2] 1.04 | Clostridium difficile 1 | Collinsella aerofaciens 1

Cc1[nH]n(C)c(=O)c1C(=O)c1ccc(C(F)(F)F)cc1S(C)(=O)=O
inactive: Akkermansia muciniphila 0.91 | Bacteroides caccae 1.06 | Bacteroides clarus 0.997 | Bacteroides dorei 1.02 | Bacteroides stercoris 1.01 | [1] 0.978 | Bacteroides uniformis 1.01 | [2] 0.977 | Clostridium difficile 0.989 | Collinsella aerofaciens 1

CCCCOC(=O)[C@@H](C)Oc1ccc(Oc2ccc(C(F)(F)F)cn2)cc1
inactive: Akkermansia muciniphila 0.865 | Bacteroides caccae 0.983 | Bacteroides clarus 0.932 | Bacteroides dorei 0.951 | Bacteroides stercoris 0.851 | [1] 0.948 | Bacteroides uniformis 0.918 | [2] 0.969 | Clostridium difficile 0.989 | Collinsella aerofaciens 0.963
